Test results published in PubChem BioAssay (NCI).
About 83,000 compounds went through this panel and 20% of them were active in at least one assay; those are over-represented in the sample as a whole.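 In brief: 96-well plates, 48 h treatment, single concentration, percent growth endpoint.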 Activity calls are given as the source filed them. Rule for the calls: active = growth percent below 10; inactive = the rest.

Experiments:
Experiment in all cases: NCI-60 one-dose screen, 48 h (100 = growth as untreated, 0 = no growth, -100 = all killed)
Settings in all cases: 10 µM unless noted
SR leukemia = tested on: SR leukemia
RPMI-8226 leukemia = tested on: RPMI-8226 leukemia
OVCAR-8 ovarian = tested on: OVCAR-8 ovarian
OVCAR-5 ovarian = tested on: OVCAR-5 ovarian
OVCAR-4 ovarian = tested on: OVCAR-4 ovarian
SK-OV-3 ovarian = tested on: SK-OV-3 ovarian
IGROV1 ovarian = tested on: IGROV1 ovarian
OVCAR-3 ovarian = tested on: OVCAR-3 ovarian
HS 578T breast = tested on: HS 578T breast
NCI/ADR-RES ovarian = tested on: NCI/ADR-RES ovarian

Measured: growth

CCOc1ccc2[nH]c(=O)c(C(c3nnnn3CC3CCCO3)N3CCN(Cc4ccccc4)CC3)cc2c1 (stereo not given)
inactive: SR leukemia 111% | RPMI-8226 leukemia 99.1% | OVCAR-8 ovarian 84.2% | OVCAR-5 ovarian 97% | OVCAR-4 ovarian 94.9% | SK-OV-3 ovarian 79.3% | IGROV1 ovarian 84.6% | OVCAR-3 ovarian 100% | HS 578T breast 20.1% | NCI/ADR-RES ovarian 90.1%

CC(C)CN1C(=O)/C(=C\C(=O)c2cc3ccccc3oc2=O)c2ccccc21
inactive: SR leukemia 34.6% | RPMI-8226 leukemia 85.4% | OVCAR-8 ovarian 97.7% | OVCAR-5 ovarian 111% | OVCAR-4 ovarian 87.3% | SK-OV-3 ovarian 104% | IGROV1 ovarian 87.7% | OVCAR-3 ovarian 51.1% | HS 578T breast 102% | NCI/ADR-RES ovarian 95.8%

Cc1ccc(C(=O)Nc2cccc(C(=O)NC(=S)Nc3ccc(S(N)(=O)=O)cc3)c2)cc1
inactive: SR leukemia 79.7% | RPMI-8226 leukemia 82.2% | OVCAR-8 ovarian 51.1% | OVCAR-5 ovarian 91.5% | OVCAR-4 ovarian 31.6% | SK-OV-3 ovarian 77% | IGROV1 ovarian 96.2% | OVCAR-3 ovarian 78.8% | HS 578T breast 63.8% | NCI/ADR-RES ovarian 84.8%

COc1ccc(N=Nc2c(N)nn3c(N)c(C#N)c(-c4ccc(C)cc4)nc23)cc1
active: RPMI-8226 leukemia 3.4%
inactive: SR leukemia 44.6% | OVCAR-8 ovarian 66.3% | OVCAR-5 ovarian 99.9% | OVCAR-4 ovarian 53.2% | SK-OV-3 ovarian 90.2% | IGROV1 ovarian 33.5% | OVCAR-3 ovarian 15.2% | HS 578T breast 27.7% | NCI/ADR-RES ovarian 62.2%

Cn1cc(-c2cc(N)n3nc(-c4c[nH]c5ccccc45)cc3n2)c2ccccc21
active: RPMI-8226 leukemia -3.23% | OVCAR-8 ovarian -83% | OVCAR-5 ovarian -79% | OVCAR-4 ovarian -34.7% | SK-OV-3 ovarian -95.1% | IGROV1 ovarian -79.8% | OVCAR-3 ovarian -79.4% | HS 578T breast -23.7% | NCI/ADR-RES ovarian -40.6%
inactive: SR leukemia 12.1%

NNc1ncnc2sc3c(c12)CCN(Cc1ccccc1)C3
inactive: SR leukemia 40.1% | RPMI-8226 leukemia 39.3% | OVCAR-8 ovarian 20% | OVCAR-5 ovarian 70.6% | OVCAR-4 ovarian 28.6% | SK-OV-3 ovarian 72.3% | IGROV1 ovarian 83.2% | OVCAR-3 ovarian 13.4% | HS 578T breast 72.3% | NCI/ADR-RES ovarian 35.3%

COc1ccc(NC(=O)N/N=C/c2c[nH]c3ccccc23)cc1
inactive: SR leukemia 23.4% | RPMI-8226 leukemia 24.9% | OVCAR-8 ovarian 20.5% | OVCAR-5 ovarian 37.4% | OVCAR-4 ovarian 69.9% | SK-OV-3 ovarian 37.5% | IGROV1 ovarian 40.8% | HS 578T breast 27.1% | NCI/ADR-RES ovarian 15.3%
active: OVCAR-3 ovarian -34.1%

COc1ccc(C(=O)C[n+]2cccc3c4ccccc4ccc32)cc1
inactive: SR leukemia 34.4% | RPMI-8226 leukemia 25.2% | OVCAR-8 ovarian 25.9% | OVCAR-5 ovarian 58.3% | OVCAR-4 ovarian 33.4% | SK-OV-3 ovarian 50.1% | IGROV1 ovarian 67.4% | OVCAR-3 ovarian 51.7% | HS 578T breast 58.9% | NCI/ADR-RES ovarian 97.7%

FC(F)(F)CN1CCN(CCn2c(C(F)(F)F)cc3c(Cl)ncnc32)CC1
inactive: OVCAR-5 ovarian 103% | OVCAR-4 ovarian 21.5% | SK-OV-3 ovarian 71.4% | HS 578T breast 47.4% | NCI/ADR-RES ovarian 75.1%
active: SR leukemia -54.6% | RPMI-8226 leukemia -6.12% | OVCAR-8 ovarian 8.76% | IGROV1 ovarian -80.5% | OVCAR-3 ovarian -47.4%

CC1=C(C(=O)OCc2ccccc2)C(c2ccc(N(C)C)cc2)n2c(nc3ccccc32)N1 (stereo not given)
inactive: SR leukemia 46% | RPMI-8226 leukemia 81.4% | OVCAR-8 ovarian 95.6% | OVCAR-5 ovarian 102% | OVCAR-4 ovarian 81.4% | SK-OV-3 ovarian 95.4% | IGROV1 ovarian 84% | OVCAR-3 ovarian 92.6% | HS 578T breast 61.7% | NCI/ADR-RES ovarian 73.2%

COc1cc(/C=C/C(=O)c2cnn(-c3cc(=O)[nH]c4ccccc34)c2C)cc(OC)c1OC
active: SR leukemia -3.34% | RPMI-8226 leukemia -11.6% | OVCAR-8 ovarian -18.1% | OVCAR-5 ovarian -3.98% | SK-OV-3 ovarian 9.66% | IGROV1 ovarian 6.78% | OVCAR-3 ovarian 8.06%
inactive: OVCAR-4 ovarian 39.4% | HS 578T breast 35.5% | NCI/ADR-RES ovarian 42.2%

C/C(=N\Nc1ccc(S(N)(=O)=O)cc1)c1cnn(-c2cc(=O)[nH]c3ccc(Br)cc23)c1C
active: SR leukemia 4.11%
inactive: RPMI-8226 leukemia 74.3% | OVCAR-8 ovarian 80.5% | OVCAR-5 ovarian 81.4% | OVCAR-4 ovarian 67.7% | SK-OV-3 ovarian 69.2% | IGROV1 ovarian 56.9% | OVCAR-3 ovarian 56.2% | HS 578T breast 28.4% | NCI/ADR-RES ovarian 90.1%

CCCN(CCC)S(=O)(=O)c1ccc(C(=O)O)cc1.CCCN(CCC)S(=O)(=O)c1ccc(C(=O)O)cc1.[Cl][Pt+2][Cl].[NH2-].[NH2-]
active: SR leukemia 3.39% | IGROV1 ovarian 7.54% | OVCAR-3 ovarian 0.454%
inactive: RPMI-8226 leukemia 12.3% | OVCAR-8 ovarian 39.7% | OVCAR-5 ovarian 24.5% | OVCAR-4 ovarian 35.4% | SK-OV-3 ovarian 18.8% | HS 578T breast 80.8% | NCI/ADR-RES ovarian 101%

C=CCSc1nnc(-c2ccc(-c3nc4ccc(Cl)cc4[nH]3)cc2)o1
inactive: SR leukemia 23.7% | RPMI-8226 leukemia 55.2% | OVCAR-8 ovarian 63.9% | OVCAR-5 ovarian 76.8% | OVCAR-4 ovarian 66.5% | SK-OV-3 ovarian 88.8% | IGROV1 ovarian 59.6% | OVCAR-3 ovarian 34% | HS 578T breast 36.2% | NCI/ADR-RES ovarian 54.3%

CCc1ccccc1-c1nc(CN[C@@H]2C[C@@H]3C[C@H]([C@H]2C)C3(C)C)c(C)o1
active: SR leukemia -15.6% | RPMI-8226 leukemia -13.9% | OVCAR-8 ovarian -66.4% | OVCAR-5 ovarian -87.4% | OVCAR-4 ovarian -42.9% | SK-OV-3 ovarian -79.8% | IGROV1 ovarian -85% | OVCAR-3 ovarian -61.6% | HS 578T breast -43.4% | NCI/ADR-RES ovarian -78.4%

O=C(c1ccc(O)cc1)C1[C@H](c2ccc(Cl)cc2)[C@@H](c2ccccc2)NC12C(=O)Nc1ccc(Br)cc12 (stereo not given in full)
inactive: SK-OV-3 ovarian 22%
active: SR leukemia -52.7% | RPMI-8226 leukemia 3.14% | OVCAR-8 ovarian 5.82% | OVCAR-5 ovarian -19.4% | OVCAR-4 ovarian -8.82% | IGROV1 ovarian -40.4% | OVCAR-3 ovarian 2.42% | HS 578T breast -5.94% | NCI/ADR-RES ovarian -37.2%

O=Cc1cncc(-c2ccc3ncnc(N4CCc5cc(F)c(Cl)cc54)c3c2)c1
inactive: RPMI-8226 leukemia 15.4% | OVCAR-8 ovarian 39.8% | OVCAR-5 ovarian 27.6% | OVCAR-4 ovarian 43.4% | OVCAR-3 ovarian 25.2% | NCI/ADR-RES ovarian 34.8%
active: SR leukemia -4.69% | SK-OV-3 ovarian 4.6% | IGROV1 ovarian -41.2% | HS 578T breast -17.9%

Cc1ccc2nc(SCc3ccccc3F)n(-c3ccccc3)c(=O)c2c1
inactive: SR leukemia 109% | RPMI-8226 leukemia 93.4% | OVCAR-8 ovarian 100% | OVCAR-5 ovarian 116% | OVCAR-4 ovarian 98.9% | SK-OV-3 ovarian 118% | IGROV1 ovarian 105% | OVCAR-3 ovarian 115% | HS 578T breast 96.3% | NCI/ADR-RES ovarian 89%

C=CC(=O)Nc1ccc(C(=O)/C=C/c2ccc(N(C)C)cc2)c(O)c1
inactive: OVCAR-4 ovarian 39% | SK-OV-3 ovarian 11.7% | IGROV1 ovarian 15.8% | HS 578T breast 21.7% | NCI/ADR-RES ovarian 15.3%
active: SR leukemia 2.78% | RPMI-8226 leukemia 6.01% | OVCAR-8 ovarian -8.4% | OVCAR-5 ovarian 7.71% | OVCAR-3 ovarian -18.3%

O=C(CSc1nc2ccccc2c(=O)[nH]1)Nc1ccccc1C(=O)O
inactive: SR leukemia 95.2% | RPMI-8226 leukemia 102% | OVCAR-8 ovarian 109% | OVCAR-5 ovarian 105% | OVCAR-4 ovarian 109% | SK-OV-3 ovarian 90.7% | IGROV1 ovarian 109% | OVCAR-3 ovarian 106% | HS 578T breast 79.3% | NCI/ADR-RES ovarian 103%

Cc1cc(C(NC(=O)C2CC3(CC(Nc4cccc5c4C(=O)N(C4CCC(=O)NC4=O)C5=O)C3)C2)c2ccc3c(c2)OC(F)(F)O3)c(O)c2ncccc12 (stereo not given)
active: OVCAR-8 ovarian 4.53% | SK-OV-3 ovarian -4.52% | IGROV1 ovarian 6%
inactive: SR leukemia 10.6% | RPMI-8226 leukemia 15% | OVCAR-5 ovarian 35.1% | OVCAR-4 ovarian 35% | OVCAR-3 ovarian 16.1% | HS 578T breast 29.3% | NCI/ADR-RES ovarian 12.2%

CS(=O)(=O)Nc1cc(-c2ccc3ncnc(Nc4ccc(OCc5cccnc5)c(Cl)c4)c3c2)cnc1Cl
active: SR leukemia -60.1% | RPMI-8226 leukemia -2.42% | OVCAR-8 ovarian 8.77% | SK-OV-3 ovarian -14.9% | IGROV1 ovarian -56.8% | OVCAR-3 ovarian -40.7% | HS 578T breast -25.3%
inactive: OVCAR-5 ovarian 12.1% | OVCAR-4 ovarian 28.9% | NCI/ADR-RES ovarian 70.5%

Cc1cc(C(NC(=O)CCCCCNc2cccc3c2C(=O)N(C2CCC(=O)CC2=O)C3=O)c2cccc(N(C)C)c2)c(O)c2ncccc12 (stereo not given)
inactive: SR leukemia 25.3% | RPMI-8226 leukemia 15.6% | OVCAR-5 ovarian 38.1% | OVCAR-4 ovarian 33.2% | OVCAR-3 ovarian 16.3% | HS 578T breast 19.6% | NCI/ADR-RES ovarian 50.6%
active: OVCAR-8 ovarian 2.18% | SK-OV-3 ovarian -2.15% | IGROV1 ovarian 1.63%

N#CC1=C(c2cccs2)Nc2c(c(-c3ccccc3)nn2-c2ccccc2)C12C(=O)Nc1ccc(Cl)cc12 (stereo not given)
inactive: SR leukemia 12.6% | RPMI-8226 leukemia 13.3% | OVCAR-8 ovarian 28% | OVCAR-4 ovarian 27.2% | SK-OV-3 ovarian 59% | IGROV1 ovarian 24% | OVCAR-3 ovarian 23.1% | NCI/ADR-RES ovarian 33%
active: OVCAR-5 ovarian 5.03% | HS 578T breast 8.15%

Cc1ccc(C(=O)Nc2cc(-c3ccncc3)cc(C(F)(F)F)c2)cc1C#Cc1cnc2cccnn12
inactive: RPMI-8226 leukemia 20% | OVCAR-8 ovarian 50.4% | OVCAR-5 ovarian 53.5% | OVCAR-4 ovarian 63.5% | SK-OV-3 ovarian 127% | IGROV1 ovarian 54.4% | OVCAR-3 ovarian 95.6% | HS 578T breast 23% | NCI/ADR-RES ovarian 50.2%
active: SR leukemia -11.9%

O=C(N/N=C/c1c[nH]c2ccccc12)Nc1ccc(F)c(Cl)c1
active: NCI/ADR-RES ovarian 9.47%
inactive: SR leukemia 19.3% | RPMI-8226 leukemia 27.5% | OVCAR-8 ovarian 50.2% | OVCAR-5 ovarian 60.1% | OVCAR-4 ovarian 52.8% | SK-OV-3 ovarian 38.6% | IGROV1 ovarian 42.7% | OVCAR-3 ovarian 18.9% | HS 578T breast 58.8%
